# Source: PubChem BioAssay (several laboratories)
# A selection: hits, their analogues and other compounds. The true share with any hit is near 2.3%.
# Gli-Sufu block: antagonists of Gli-Sufu signaling | Sufu-KO-LIGHT fibroblasts, Gli luciferase reporter luminescence | inhibition, % at 5 µM | 340,000 tested, 0.74% active;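 active = inhibition above about 55%, limit read from the data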
# Shn3 3UTR inh: reduces Shn3 3'UTR luciferase signal in osteoblasts; Clone20 osteoblast Shn3 3'UTR firefly luciferase, 24 h; inhibition, % at 12.5 µM; 360,000 tested, 0.52% active; AID 588674;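 active = mean inhibition of at least 75% with every replicate also reaching 75%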
# TRPM1 prom inh: reduces MITF-dependent TRPM1 promoter luciferase signal; SK-MEL-5 TRPM1 promoter luciferase, 24 h; inhibition, % at 12.5 µM; 330,000 tested, 0.83% active; AID 488899;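 active = mean inhibition across replicates of 60% or more, whatever share of single replicates reaches that level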
# LMP1 NFkB inh: inhibitors of Epstein-Barr LMP1-induced NF-kappaB reporter. inhibition, % at 12.5 µM. LMP1-induced NF-kappaB luciferase reporter cells, luminescence. 350,000 tested, 0.69% active; in the data active = inhibition above about 41%
# Jurkat NFkB inh: inhibitors of the PMA/ionomycin-induced NF-kB reporter in Jurkat cells. AID 435003. PMA/ionomycin-induced NF-kB luciferase reporter, luminescence. 330,000 tested, 0.53% active. inhibition, % at 4 µM; in the data active = inhibition above about 50%
# 697 NFkB inh: lowers PMA/ionomycin-induced NF-kB signal in 697 B cells. 697 B-cell NF-kB luciferase reporter, 16 h. inhibition, % at 4 µM. 330,000 tested, 0.33% active; in the data active = inhibition above about 35%
# 697 NFkB conf: lowers PMA/ionomycin-induced NF-kB signal in 697 B cells; shares compounds with 697 NFkB inh; 697 B-cell NF-kB luciferase, 16 h; inhibition, % at 4 µM; 2,000 tested, 35% active; AID 449746; in the data active = inhibition mostly above about 28%, no sharp cut-off; inactive = mostly below about 22%
# A number is an active result; – = inactive; · = not tested or not shown.
SMILES,Gli-Sufu block,Shn3 3UTR inh,TRPM1 prom inh,LMP1 NFkB inh,Jurkat NFkB inh,697 NFkB inh,697 NFkB conf
CC(C)C[C@H](NC(=O)c1nc[nH]c1C(=O)N1CCN(C(=O)OC(C)(C)C)CC1)C(=O)OC(C)(C)C,–,–,·,–,–,–,–
O=C1NCCCN1Cc1ccc(F)cc1,–,–,–,–,–,–,·
COc1ccc2[nH]c3c(c2c1)CCN1C(=O)C(CC(=O)NCc2cccc(C(F)(F)F)c2)C[C@H](C(=O)N(C(C)C)C(C)C)[C@@]31C (stereo partly drawn),–,–,–,–,·,35,–
CCc1ccc(/C=C2/SC(=S)N(CCC(=O)Nc3ccc(C(=O)O)cc3)C2=O)cc1,·,–,–,–,–,77,72
CCOC(=O)C(=CNc1cc(C)ccc1C)C(=O)OCC,–,–,–,–,–,38,29
CCN(CC)CCC(c1ccc(N(C)C)cc1)c1c(OC)cc(OC)c2c(-c3ccccc3)cc(=O)oc12 (stereo not drawn),–,–,–,–,–,–,·
O=C(Nc1nc(-c2ccccn2)cs1)c1cc(S(=O)(=O)N2CCOCC2)ccc1F,–,–,–,–,–,–,·
CC(C)(C)OC(=O)CC[C@@H](C(=O)NCCCCCCCCCCC(=O)N1CCN(C(=O)OC(C)(C)C)CC1)n1cc(CCCCCNC(=O)OC(C)(C)C)nn1,–,–,–,–,–,–,·
CCCCC(=O)Nc1nc2c(OC)cc([N+](=O)[O-])cc2s1,–,–,–,–,–,–,·
COc1ccc(NC(=O)c2cc(CC(C)C)nc3ccccc23)cc1,–,–,–,–,–,–,–
CCN(CCNC(=O)C1CCN(Cc2nc(-c3ccc(Cl)cc3)oc2C)CC1)c1ccccc1,–,–,–,–,–,–,·
O=C1ON=C(c2ccc(Cl)c([N+](=O)[O-])c2)/C1=C/c1cccc([N+](=O)[O-])c1O,–,–,–,–,–,–,·
CC(C)(C)CNC(=O)C1(C)CCN1C(=O)c1ccccc1CCc1ccccc1 (stereo not drawn),·,–,·,·,·,·,·
Cn1c(N=Nc2ccccc2)nc2ccccc21,–,–,–,–,–,–,–
O=[N+]([O-])c1ccc(Sc2cc[n+]([O-])c3ccccc23)c([N+](=O)[O-])c1,–,–,90,–,–,37,50
COc1ccc(-c2cc3cc4c(cc3cn2)OCO4)cc1,–,–,–,–,–,–,–
CCOc1ccccc1Nc1ccnc2cc(Cl)ccc12,–,–,–,–,–,–,·
Cc1cc(C)c2c(N)c(C(=O)Nc3ncc(C)s3)sc2n1,67,–,88,77,–,–,–
NC(=O)C1CCN(C(=O)COc2ccc3ccccc3c2Br)CC1,–,–,–,–,–,57,60
Cn1/c(=N/N=C/c2ccc(N3CCOCC3)cc2)sc2ccccc21,–,–,–,–,–,–,·
N#Cc1cnn2c1nc(N1CCOCC1)c1ccccc12,–,–,–,–,–,36,–
CCc1ccccc1N(CC(=O)N1CCCC1)S(C)(=O)=O,–,–,–,–,–,–,·
O=C(Nc1cccc(Oc2ccc3c(c2)C(=O)NC3=O)c1)c1cccs1,–,–,–,–,–,39.2,13.6
CC(=O)c1c(C(C)=O)c(C)n(-c2cccc([N+](=O)[O-])c2)c1C,–,–,–,–,–,36,–
O=C(NCc1ccccc1)c1noc2c1CCCCC2,–,–,–,–,–,–,·
SMILES,Gli-Sufu block,Shn3 3UTR inh,TRPM1 prom inh,LMP1 NFkB inh,Jurkat NFkB inh,697 NFkB inh,697 NFkB conf
Cc1cc(F)ccc1C(O)c1ncc(-c2ccccc2F)[nH]1 (stereo not drawn),·,–,·,·,·,·,·
CCN(C(=O)CN1C(=O)NC2(CCc3ccccc32)C1=O)C1CCCCC1 (stereo not drawn),–,–,–,–,–,42,–
CCC(C)[C@H](N)c1nnc(SCC(=O)c2ccc(Cl)cc2)o1 (stereo partly drawn),–,–,–,–,–,44.5,31.5
Cc1ccccc1OCC(=O)OCC(=O)Nc1ccc(Cl)cn1,–,–,–,–,–,–,·
COc1ccc(/C=C2\SC(=S)N(CCC(=O)Nc3ccc(C(=O)O)cc3)C2=O)cc1,–,–,–,–,–,44,60
CCC1(C)COC2(OC1)C(=O)Nc1ccccc12 (stereo not drawn),–,–,–,–,–,–,·
COc1ccc(-c2nc(C)ncc2-c2ccc(Cl)cc2)c(O)c1,–,–,–,–,–,–,·
Cc1cc(Nc2ccc(Cl)cc2)nc(NCc2ccccc2)n1,–,–,–,–,–,–,·
CC1CCCN(C(=O)CSc2nnc3n(C4CCCC4)c(=O)c4ccccc4n23)C1 (stereo not drawn),–,–,–,–,–,35.2,–
